Experimental data published in PubChem BioAssay (NCATS).
Records with an inconclusive call do not appear. The source made the active and inactive calls. The call rests on the fitted dose curve; in most records, active means well fitted curve in the direction sought with a large enough effect; inconclusive means small, poorly fitted or top-dose-only effect, or another doubt; inactive means no such curve, though single readings can be large; an effect the other way counts as inactive or inconclusive. Numbered stars: 1 amine (or outer) side, 2 acyl side, 3 side chain; on linkers, the order of the positions; unused ones are H or OH. Bridge positions count the residues as written; N and C are the ends. Square brackets hold non-standard residues; d marks the D form. Peptide text beside a SMILES is read from it. ξ: configuration not given here. Phe(3R-OH) = O=C([C@@H](N[*:1])[C@H](O[*:3])c1ccccc1)[*:2]; NMeTrp(4-OMe) = CN[C@@H](Cc1c[nH]c2cccc(OC)c12)C(=O)O; ξThr(3R)(O-yl) = C[C@@H](O[*:3])C(N[*:1])C(=O)[*:2]; NMeThr(3ξ) = CN[C@H](C(=O)O)C(C)O; NMeL = CN[C@@H](CC(C)C)C(=O)O; NMeV = CN[C@H](C(=O)O)C(C)C; ξIle = CC[C@H](C)C(N)C(=O)O; ξV = CC(C)C(N)C(=O)O

Tests used:
[1] = test system: Zika virus NS2B-NS3 protease (linked construct); experiment: Primary screen NINDS Rhodamine qHTS for Zika virus inhibitors (AID 1347160); further: nearly all actives have a fitted effect of over 55% in size; further: potency means the concentration at half of the fitted maximal effect; on activity change, negative = inhibition: on the % scale 0 is the no-effect control and ±100 the full control effect
In short: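 Purified NS2B-NS3 protease with the NS2B hydrophilic domain joined by a flexible linker (25 nM) in 10 mM Tris-HCl pH 8.0, 0.01% Tween 20, preincubated 15 min at RT with compound; Rhodamine110 peptide substrate 1.5 µM; fluorescence change over 15 min; 4-parameter Hill fit.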

[2] = UWB1.289 Cancer Cell Toxicity qHTS against the NCATS CANVASS Library (AID 1347347); further: nearly all actives have a fitted effect of over 60% in size
In short: (§1)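 1000 cells/well seeded and rested 4 h at 37 °C before pin transfer of compounds in an 11-pnt series. Exposure 72 h at 37 °C/5% CO2; viability by CellTiter-Glo luminescence after 15 min at room temperature.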

[3] = Panc-1005 Cancer Cell Toxicity qHTS against the NCATS CANVASS Library (AID 1347349); further: series mostly up to about 38 µM; on the % scale 0 is the no-effect control and ±100 the full control effect; nearly all actives have a fitted effect of over 60% in size
In short: as §1

[4] = SW1088 Cancer Cell Toxicity qHTS against the NCATS CANVASS Library (AID 1347350); further: nearly all actives have a fitted effect of over 75% in size
In short: as §1

[5] = U-118MG Cancer Cell Toxicity qHTS against the NCATS CANVASS Library (AID 1347351)
In short: as §1

[6] = A2780 Cisplatin Sensitive Ovarian Cancer Cell Toxicity qHTS against the NCATS CANVASS Library (AID 1347353); further: nearly all actives have a fitted effect of over 60% in size
In short: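 A2780 cells, 750/well, settled 4 h at 37 °C, then treated with an 11-point compound series for 72 h. Viability was read as ATPLite luminescence after 10 min at room temperature, with bortezomib as control.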

[7] = UWB1.289-WTBRCA1 Cancer Cell Toxicity qHTS against the NCATS CANVASS Library (AID 1347354)
In short: (§2)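 Cells at 1000/well were given compound 4 h after plating in an 11-point series. Viability was read by CellTiter-Glo luminescence after 72 h at 37 degrees C.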

[8] = HEK-293 Cancer Cell Toxicity qHTS against the NCATS CANVASS Library (AID 1347355); further: series mostly up to about 46 µM; nearly all actives have a fitted effect of over 65% in size
In short: as §2

[9] = test system: NAD(P)H diaphorase (Clostridium kluyveri); experiment: Diaphorse counterscreen qHTS: Assay Interference Panel against the NCATS CANVASS Library (AID 1347362); further: 0% is about no effect
In short: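 Clostridium kluyveri diaphorase in PBS with 0.01% Tween-20 was preincubated 15 min at room temperature in the dark with compounds (11-point series). Resorufin fluorescence (ex 525/20, em 598/25) was read 5 min after adding resazurin/NADH.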

[10] = KB-8-5-11 Cancer Cell Toxicity qHTS against the NCATS CANVASS Library (AID 1347364); further: nearly all actives have a fitted effect of over 75% in size
In short: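 KB-8-5-11 cells, 500/well in DMEM + 10% FBS, given compounds in an 11-point series. Incubated 72 h at 37 °C. Viability by CellTiter-Glo luminescence. Confirmation also run with 1 uM tariquidar.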

[11] = qHTS for Hypoxia signaling pathway (HIF-1) antagonists against the NCATS CANVASS Library (AID 1347374);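 further: HRE-bla ME-180 cells stimulated with cobalt chloride to stabilize HIF-1alpha; series mostly up to about 38 µM; on the % scale 0 is the no-effect control and ±100 the full control effect; nearly all actives have a fitted effect of over 60% in size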
In short: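 HRE-bla ME-180 cells in medium with 0.5% dialyzed FBS received compounds (11-point series) plus CoCl2 (60 uM addition stock) for 17 hrs at 37C. Beta-lactamase activity read with CCF4 (405 nm ex, 460/530 nm em); CellTiter-Glo viability measured in same wells.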

[12] = DH5-alpha competent E. coli microbial cell viability qHTS against the NCATS CANVASS Library (AID 1347377); details: outcome: dose series up to 46.1 µM unless noted; further: 0% is about no effect
In short: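 DH5-alpha E. coli suspension was exposed to an 11-point compound series overnight at 37 °C. Viable cells quantified by ATP luminescence (BacTiter-Glo) after 20 min at room temperature.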

[13] = qHTS for H2AX Agonists against the NCATS CANVASS Library (AID 1347378);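 further: phospho-H2AX S139 level in CHO-K1 lysates by TR-FRET emission ratio; 0% is about no effect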
In short: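 CHO-K1, 1000 cells/well, o/n 37C; cpd several conc, 3 hr 37C, 0.76% DMSO; lyse 30 min RT; cryptate anti-pH2AX(S139) + d2 anti-H2AX, 24 hr RT; HTRF 665/620.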

[14] = qHTS for Activators of p53 Stress Response Pathway screened against the NCATS CANVASS Library (AID 1347388); further: 0% is about no effect
In short: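 p53RE-bla HCT-116 cells (4000/well) were plated 5 h at 37C, exposed to compounds for 16 h at 37C over an 11-point concentration series, then loaded with CCF4 for 2 h at room temperature; 460/530 nm emission ratio read.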

[15] = qHTS assay for small molecule disruptors of mitochondrial membrane potential screened against the NCATS CANVASS Library (AID 1347389)
In short: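 HepG2 cells (2,000/well) plated overnight, then exposed to compounds in 11-point qHTS series for 1 h at 37C before 30 min Mito-MPS dye; depolarization read as fall in red aggregate (590 nm) to green monomer (535 nm) fluorescence.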

[16] = Secretion counterscreen for inhibitors of the SERCaMP assay screened against the NCATS CANVASS Library (AID 1347390);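 further: light from luciferase secreted into medium read as a measure of general secretion; series mostly up to about 77 µM; on the % scale 0 is the no-effect control and ±100 the full control effect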
In short: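 SH-SY5Y-GLuc STOP cells; 4 h attach; cpds 0.001 - 77 uM (qHTS, 11 pts), 20 h 37C/5% CO2; coelenterazine in glow buffer; luminescence, 5 s exposure.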

[17] = qHTS for activators of dead-cell proteases activity screened against the NCATS CANVASS Library (AID 1347392);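 further: luminescence from protease leaking out of membrane-damaged cells cleaving impermeant substrate; 0% is about no effect; rising signal means more cytotoxicity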
In short: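 HepG2 cells (2000/well) attached 18 h at 37C, then exposed 5 h to compounds (11-point qHTS). Dead-cell protease activity read as luminescence from cell-impermeant AAF-aminoluciferin substrate after 15 min at room temperature.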

[18] = qHTS for inhibitors of Wild type Zika virus screened against the NCATS CANVASS Library (AID 1347396);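 further: ATP luminescence of surviving cells so rescue from viral cell killing; series mostly up to about 46 µM; on the % scale 0 is the no-effect control and ±100 the full control effect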
In short: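 Vero 766 (African green monkey) cells, 1000 per well, attached overnight, then compounds were added in an 11-point series before wild-type Zika virus infection. After 72 h at 37C, cell viability was read as CellTiter Glo luminescence.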

[19] = SDT Cancer Cell Toxicity qHTS against the NCATS CANVASS Library (AID 1347365); further: nearly all actives have a fitted effect of over 60% in size
In short: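 SDT dog glioma cells (500/well) exposed to an 11-point compound series for 72 hr at 37C, 5% CO2. Cytotoxicity read as ATP content by CellTiterGlo luminescence; bortezomib titration as control.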

[20] = molecular target: Nuclear receptor subfamily 1 group I member 3 (Homo sapiens) (UniProt Q14994); experiment: qHTS for Constitutive Androstane Receptor (CAR) Antagonist screened against the NCATS CANVASS Library (AID 1347372);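 further: cells stimulated with 50 nM CITCO agonist so inhibition reflects antagonism; series mostly up to about 46 µM; on the % scale 0 is the no-effect control and ±100 the full control effect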
Chain of Nuclear receptor subfamily 1 group I member 3 (Homo sapiens) (Q14994 whole entry, looked up): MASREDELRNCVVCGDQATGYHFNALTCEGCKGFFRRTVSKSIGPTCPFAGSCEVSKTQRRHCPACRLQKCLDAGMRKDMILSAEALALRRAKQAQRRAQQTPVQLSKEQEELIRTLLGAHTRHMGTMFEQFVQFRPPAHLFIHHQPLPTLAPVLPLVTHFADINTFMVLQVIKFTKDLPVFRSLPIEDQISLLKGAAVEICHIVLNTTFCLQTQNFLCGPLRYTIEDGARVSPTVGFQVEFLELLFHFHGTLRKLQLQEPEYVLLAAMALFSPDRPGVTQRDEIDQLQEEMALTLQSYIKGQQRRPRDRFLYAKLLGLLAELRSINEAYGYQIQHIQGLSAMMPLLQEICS
In short: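 HepG2 cells stably carrying hCAR and a CYP2B6-2.2kb luciferase reporter were exposed to compounds plus 50 nM CITCO for 24hr at 37C. CAR activity was read by ONE-Glo luminescence, with viability measured first by CellTiter-Fluor.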

CC[C@H](C)C(NC(=O)[C@@H](NC)C(C)C)C(=O)NC1C(=O)N(C)[C@@H](C(C)O)C(=O)N[C@@H](C(C)C)C(=O)N(C)[C@@H](CC(C)C)C(=O)NC(C(C)C)C(=O)N(C)[C@@H](C(C)C)C(=O)N(C)[C@@H](Cc2c[nH]c3cccc(OC)c23)C(=O)N[C@@H](C(C)C)C(=O)N[C@@H]([C@H](O)c2ccccc2)C(=O)N[C@@H](C(C)C)C(=O)O[C@@H]1C (stereo partly drawn) (H-[NMeV][ξIle][ξThr(3R)(O-yl)][NMeThr(3ξ)]V[NMeL][ξV][NMeV][NMeTrp(4-OMe)]V[Phe(3R-OH)]V; ester 3-C)
inactive: Potency [1] | Potency [2] | Potency [3] | Potency [4] | Potency [5] | Potency [6] | Potency [7] | Potency [8] | Potency [9] | Potency [10] | Potency [11] | outcome [12] | Potency [13] | Potency [14] | Potency [15] | Potency [16] | Potency [17] | Potency [18]

CC1C(=O)C23CCC1C[C@]21O[C@@H]2C(C)(C)C=CC(=O)[C@@]23COC1=O (some centres not stated)
active: Potency [1] 31.1 µM
inactive: Potency [2] | Potency [3] | Potency [4] | Potency [5] | Potency [6] | Potency [7] | Potency [8] | Potency [9] | Potency [10] | Potency [19] | Potency [20] | Potency [11] | outcome [12] | Potency [13] | Potency [14] | Potency [15] | Potency [16] | Potency [17] | Potency [18]

COc1ccc([C@@H]2c3cc(OC)c(OC)cc3C(=O)[C@H](C)C2C)cc1OC (some centres not stated)
inactive: Potency [1] | activity change, negative = cytotoxicity [2] 3.43% [at 7.64 µM] | activity change, negative = cytotoxicity [3] 1.86% [at 7.64 µM] | outcome [4] inactive [at 7.64 µM] | activity change, negative = cytotoxicity [5] 3.5% [at 7.64 µM] | outcome [6] inactive [at 9.19 µM] | outcome [7] inactive [at 7.64 µM] | outcome [8] inactive [at 9.19 µM] | activity change, negative = inhibition [9] 0.301% [at 11.5 µM] | activity change, negative = toxicity [10] -6.69% [at 9.19 µM] | outcome [19] inactive [at 9.19 µM] | activity change, negative = inhibition [20] -2.16% [at 9.19 µM] | activity change, negative = inhibition [11] 9.63% [at 7.64 µM] | viability signal change, negative = cytotoxic [12] 10.6% [at 9.19 µM] | activation [13] -1.51% [at 15.3 µM] | activation [14] 4.12% [at 9.19 µM] | activity change, negative = depolarization [15] -7.07% [at 9.19 µM] | activity change, negative = inhibition [16] -9% [at 15.3 µM] | activation (cytotoxicity) [17] -0.488% [at 9.19 µM] | activity change, negative = antiviral [18] 5.82% [at 9.14 µM]

C=C1[C@H]2CC[C@@]3(C=CC(=O)[C@@](C)(CCC(=O)Nc4c(O)ccc(C(=O)O)c4O)C3C2)[C@H]1O (some centres not stated)
active: Potency [1] 44 µM
inactive: Potency [2] | Potency [3] | Potency [4] | Potency [5] | Potency [6] | Potency [7] | Potency [8] | Potency [9] | Potency [10] | Potency [20] | Potency [11] | outcome [12] | Potency [13] | Potency [14] | Potency [15] | Potency [16] | Potency [17] | Potency [18]

C/C=C/C=C/C1(O)C2C=C3C(=O)CC45C(=O)C(O)=C(C)C(=O)C4C1C1(C(=O)C(O)=C(C)C(=O)C351)C2C (configuration not stated)
inactive: Potency [2] | Potency [3] | Potency [4] | Potency [5] | Potency [6] | Potency [7] | Potency [8] | Potency [9] | Potency [10] | Potency [19] | Potency [20] | Potency [11] | outcome [12] | Potency [13] | Potency [14] | Potency [15] | Potency [16] | Potency [17] | Potency [18]
active: Potency [1] 39.2 µM
